Values joined by “and” are separate entries in the source; they are usually repeats but may differ in a detail not shown here. Equal entries are not always repeated. Screen size: about 330,000 compounds; about 1,900 (0.58%) were called active. Another 4% or so got no clear call; they are omitted. Rule as the data show it: inconclusive = inhibition above about 70% without an active follow-up result; inactive = below that. A selection follows. Entries with a potency or affinity are not part of this list.

This experiment can be described thus: M. tuberculosis growth inhibition, HTS (AID 449762).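 Also: bacterial growth assessed after seven days of incubation.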 As to conditions: M. tuberculosis H37Rv growth inhibition, 7H9 media; at 25 µM; hits give high values.
Regarding `O=C(CNC(=O)c1ccc(Br)o1)NC12CC3CC(CC(C3)C1)C2`, the inhibition was 5.74% (inactive). To `COc1ccc(CN2C(=NC(=O)COc3ccccc3)SC3CS(=O)(=O)CC32)cc1` (configuration not stated) belongs -7.1% (inactive); to `Cc1cc(C)n2nc(SCCCC(=O)c3ccc(F)cc3)nc2n1`, -9.89% (inactive); to `CN(C)N=Nc1ccc2nc[nH]c2c1`, -2.52% (inactive).

Turning to `NC(=O)c1[nH]cnc1N`, the inhibition was -17.9% (inactive) and 7.5% (inactive). Under `O=C1CCCCN1CCC(=O)N1CCCC(N2CCN(c3cccc(Cl)c3)CC2)C1` (configuration not stated) stands -10.9% (inactive); under `O=C(NNC(=O)C1CC(c2cccs2)=NO1)Nc1ccc(Cl)cc1` (configuration not stated), -0.49% (inactive); under `Cc1cc(=O)[nH]c(SCC(=O)N(CCC#N)c2ccccc2)c1C#N`, -2.5% (inactive).

As to `CCCCNC(=S)N1CCn2cccc2C1c1cccnc1` (configuration not stated), the inhibition is -0.76% (inactive). To `C=C1C(=O)[C@@]23[C@H](O)C[C@@H]4C(C)(C)CC[C@H](O)[C@]4(C)[C@@H]2C[C@H](O)[C@@H]1[C@H]3O` belongs 62.1% (inactive); to `COc1cc(-c2ccc3c(=O)c4ccccc4sc3c2)cc(OC)c1OC`, 8.35% (inactive); to `CCOC(=O)c1c(C)oc2ccc(NS(=O)(=O)c3ccc4c5c(cccc35)C(=O)N4)cc12`, 62.7% (inactive). Regarding `Cc1oc2c(cc(NS(=O)(=O)c3ccc4c5c(cccc35)C(=O)N4)c3ccccc32)c1C(=O)OC(C)C`, the inhibition was 51% (inactive). As for `Nc1nc(SCc2ccc(Cl)cc2Cl)ns1`, the inhibition was 22.1% (inactive). Regarding `Nc1nc(SCc2ccccc2)ns1`, the inhibition was 15% (inactive). To `CC1(C)CC[C@]2(C(=O)O[C@@H]3OC(CO)[C@@H](O)[C@H](O)[C@H]3O)CC[C@]3(C)C(=CCC4[C@@]5(C)CC[C@H](O[C@@H]6OC(C(=O)O)[C@@H](O)[C@H](O)[C@H]6O)C(C)(C)C5CC[C@]43C)[C@@H]2C1` (some centres not stated) belongs 1.92% (inactive). Under `CN(CC(=O)Nc1cccc(F)c1)C(=O)c1ccc(-c2cccc(C(F)(F)F)c2)o1` stands 0.48% (inactive); under `CCOc1ccccc1N(CC(=O)Nc1cccc2ccccc12)S(C)(=O)=O`, -0.92% (inactive).

Consider `CC1(C)Cc2c(c(N3CCOCC3)nc3sc4c(NCCN5CCOCC5)nnnc4c23)CS1`, for which the inhibition is 36.9% (inactive).

Regarding `CC1(C)Cc2c(c(N3CCOCC3)nc3sc4c(NCC5CCCO5)nnnc4c23)CS1` (configuration not stated), the inhibition was 11.7% (inactive).

Regarding `O=S(=O)(NC1=NCCC1)c1cccc(NS(=O)(=O)c2ccc(OC(F)(F)F)cc2)c1`, the inhibition was -9.41% (inactive). Consider `COc1ccccc1N(CC(=O)NCCc1ccccc1)C(=O)CCC(=O)Nc1ccccn1`, for which the inhibition is -2.52% (inactive). Regarding `COc1ccc(NC(=O)N2CCC3(CC2)OCCO3)cc1OC`, the inhibition was 1.68% (inactive). Under `COc1ccc(NC(=O)CSc2nnc(-c3ccccn3)n2N)cc1` stands 8.63% (inactive); under `COc1ccc(NC(=O)CSc2nnc(-c3ccco3)n2N)cc1Cl`, 46.6% (inactive); under `CC(C)(C)c1ccc(C(=O)NCC(=O)NNC(=O)c2ccccc2O)cc1`, 8.86% (inactive). `O=C(N/N=C/c1ccncc1)c1cc2c(ccc3ccccc32)o1`: the inhibition is 1.21% (inactive). As to `O=C(O)c1ccc(/C=N/NC(=O)c2cc3c(ccc4ccccc43)o2)cc1`, the inhibition is 4.81% (inactive). Under `CC(C)(C)c1ccc(OCC(=O)Nc2ccc(C(=O)Nc3ccccc3C(=O)O)cc2)cc1` stands -6.72% (inactive); under `Cc1ccc(N=Cc2ccc[nH]2)c(O)c1`, 2.98% (inactive); under `O=C1NCC(O)=C1C=NCCCO`, -4.48% (inactive). Under `O=C1NCC(O)=C1C=NCCO` stands 4.69% (inactive). To `Fc1ccc(N=Cc2ccc[nH]2)cc1` belongs 13.1% (inactive); to `N#CCCn1cc(C(=O)Nc2cccc(C(=O)O)c2)c(-c2ccc(Cl)cc2)n1`, -2.32% (inactive); to `Cc1ccccc1COc1ccc(-c2nnn(CC(=O)O)n2)cc1`, 0.49% (inactive).

Regarding `CCOc1ccc(NC(=O)CN(C)C(=O)c2c(-c3ccccc3)noc2C)cc1OCC`, the inhibition was -10.4% (inactive). `Cc1ccc(NC(=O)CCC(=O)NNC(=O)CCc2ccccc2)c(C)c1`: the inhibition was 8.11% (inactive).

As to `CCc1ccccc1NNC(=O)CCc1ccccc1`, the inhibition is 4.45% (inactive).

With `CCOC(=O)CSc1nnc(CSc2nc3sc4c(c3c(=O)[nH]2)CCC4)n1C`, the inhibition was -1.21% (inactive). With `COCCN1C(=O)C(CC(=O)Nc2ccccc2)SC1=Nc1ccc(OC)cc1` (configuration not stated), the inhibition was 6.34% (inactive).

Turning to `Cc1ccc(NC(=O)c2cc(-c3ccccc3)nn2-c2ccccc2)c(Br)c1`, the inhibition was 62.5% (inactive). To `Cc1ccc(NC(=O)c2cc(-c3ccccc3)nn2-c2ccccc2)cc1` belongs 0.76% (inactive); to `Cc1ccnc(NC(=O)COC(=O)C2COc3ccccc3O2)n1` (configuration not stated), -4.37% (inactive).

On to `CCOc1ccc(S(=O)(=O)N2CCCCC2)cc1NS(=O)(=O)c1cccs1`, for which the inhibition is -3.42% (inactive). To `COc1cc([C@@H]2c3cc4c(cc3[C@@H](OC)[C@H]3COC(=O)[C@H]23)OCO4)cc(OC)c1O` belongs -15.3% (inactive). On to `COc1cc([C@@H]2c3cc4c(cc3[C@H](O)[C@H]3COC(=O)[C@H]23)OCO4)cc(OC)c1OC`, for which the inhibition was -2.97% (inactive). Under `Cc1ccc(NC(=O)c2ccc3ccccc3n2)nc1` stands 5.21% (inactive); under `CCc1ccc(NC(=O)C(C)OC(=O)c2ccc(NS(=O)(=O)c3ccc(C)c([N+](=O)[O-])c3)cc2)cc1` (configuration not stated), -6.87% (inactive).

With `COc1ccc(CCNC(=O)C2CC(c3cccc([N+](=O)[O-])c3)=NO2)cc1` (configuration not stated), the inhibition is 2.77% (inactive). Turning to `CC(C)Cc1nn2c(=O)cc(CSCC(=O)Nc3ccccc3F)nc2s1`, the inhibition is -6.22% (inactive). `Cc1cc(C(=O)CSc2ccc(Cl)cc2)cc(C)c1OC(=S)N(C)C`: the inhibition was -12.1% (inactive). Turning to `Cc1ccc(N2C(=O)N(CC(=O)c3cc(C)ccc3C)C(=O)C2C)cc1` (configuration not stated), the inhibition is 4.01% (inactive). To `CCOc1ccc(NC(=S)NC(=O)c2cccnc2)c([N+](=O)[O-])c1` belongs 6.15% (inactive).

With `O=c1[nH]c(=S)n(C2CCCCC2)c(O)c1C=NCCN1CCOCC1`, the inhibition was 4.57% (inactive). To `Cn1c(O)c(C=NCCN2CCNCC2)c(=O)n(C)c1=O` belongs -6.91% (inactive). Take `O=C1N/C(=N\N=C\c2ccc3ncccc3c2)SC1Cc1ccc(SC(F)F)cc1` (configuration not stated): the inhibition was -20.7% (inactive). Under `O=C(O)CC1S/C(=N/N=C/c2ccccn2)NC1=O` (configuration not stated) stands -2.11% (inactive).

The inhibition is the drop in the measured response relative to a control, in per cent.

Source of the values: PubChem BioAssay AID449762 (Southern Research Specialized Biocontainment Screening …, 2010).
